Rows were chosen to be rich in hits. Some 3.5% of all compounds tested hit in one or more screens of this group.
TEAD-YAP block: TEAD-YAP interaction inhibition; HEK-TIYL cells, TEAD-Gal4/YAP UAS-luciferase luminescence; actives 1.4% (n = 640,000); AID 1259422; inhibition, % at 9.12 µM; in the data active = inhibition above about 32%;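 also: 0% = median of test compound wells and 100% = reference inhibitor wells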
FBW7 activator: human FBW7 E3 ligase activation, primary screen; AID 1259310; normalized activity (activation), % at 26.1 µM; actives 0.13% (n = 650,000); AlphaScreen FBW7–phospho-cyclin E peptide binding, activator screen; Q969H0; in the data active = normalized activity above about 1.9%;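 also: purified mutant Fbw7 with reduced substrate affinity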
GPR151 ag: human GPR151 activation; actives 1% (n = 650,000); Q8TDV0; PathHunter beta-arrestin GPR151 cells, luminescence; activation, % at 11.2 µM; in the data active = activation above about 4.9%;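 also: 0% = median of compound wells and 100% = cells with positive control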
MITF primary: inhibitors of human MITF | inhibition, % at 2.6 µM | actives 0.91% (n = 650,000) | AlphaScreen MITF homodimerization, bead proximity signal; in the data active = inhibition above about 50%;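 also: 0% = vehicle wells with protein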
Target sequence (O75030 whole entry, looked up): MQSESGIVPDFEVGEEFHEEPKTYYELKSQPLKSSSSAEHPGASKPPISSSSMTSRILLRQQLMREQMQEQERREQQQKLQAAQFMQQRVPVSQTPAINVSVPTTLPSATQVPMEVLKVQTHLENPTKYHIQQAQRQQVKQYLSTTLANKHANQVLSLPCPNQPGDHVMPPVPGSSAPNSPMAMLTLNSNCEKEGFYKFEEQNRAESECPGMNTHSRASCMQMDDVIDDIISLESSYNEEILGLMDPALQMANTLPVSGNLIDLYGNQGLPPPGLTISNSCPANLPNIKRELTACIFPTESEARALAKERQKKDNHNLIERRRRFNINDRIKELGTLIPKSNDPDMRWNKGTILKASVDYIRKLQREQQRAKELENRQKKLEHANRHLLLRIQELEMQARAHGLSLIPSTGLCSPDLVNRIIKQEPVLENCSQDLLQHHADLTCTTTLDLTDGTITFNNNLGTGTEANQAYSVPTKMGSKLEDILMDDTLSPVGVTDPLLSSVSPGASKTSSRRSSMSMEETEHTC
MITF confirm: confirmation of human MITF inhibitors; shares compounds with MITF primary; AlphaScreen MITF homodimerization, biotin/His-MITF beads; inhibition, % at 2.6 µM; actives 16% (n = 4,700);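 active = inhibition above a cutoff derived from the DMSO control wells, cut at about 28% in these data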;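 also: 0% = MITF dimer wells with DMSO only; inhibitors lower the bead chemiluminescence by keeping MITF from dimerizing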
AlphaScreen DR: counter-screen: compounds optically interfering with AlphaScreen. shares compounds with MITF primary. AlphaScreen optical interference counterscreen, cell-free. actives 6% (n = 480). IC50, µM. AID 1259373; call rule not given here
AlphaScreen intf2: AlphaScreen optical interference, counter-screen; shares compounds with MITF primary; LysRS AlphaScreen counterscreen, signal interference, triplicate; inhibition, % at 2.6 µM; actives 7.6% (n = 4,700); AID 1259376;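 active = inhibition above a cutoff derived from the DMSO control wells, cut at about 30% in these data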
Numbers without * were called inactive; nt = not tested or not shown.

SMILES | TEAD-YAP block | FBW7 activator | GPR151 ag | MITF primary | MITF confirm | AlphaScreen intf2 | others
CSc1cccc(C(=O)Nc2nc3c(s2)CCCC3)c1 | -74.7 | -0.1 | -0.4 | 4.8 | nt | nt
O=C(C1CCCN(Cc2cccnc2)C1)N1CCCCC1 (configuration not stated) | 9.5 | 0.0 | 0.6 | 103.5* | -26.3 | -4.9
CCCN1CCN(C(=O)c2nn(-c3cc(OC)cc(OC)c3)c(=O)c3ccccc23)CC1 | 14.5 | 0.0 | -1.4 | 65.5* | -8.7 | -2.9
O=C(CCCn1c(=S)[nH]c2ccccc2c1=O)N1CCOCC1 | 1.1 | -0.1 | 0.8 | 113.8* | 1.2 | 0.3
O=C(CNC(=O)Cc1ccccc1)NCC(=O)OCc1ccccc1 | 6.7 | -0.4 | 1.8 | -12.5 | nt | nt
Cc1cccn2c(=O)c3cc(C(=O)NCc4cccnc4)c(=N)n(Cc4ccco4)c3nc12 | -0.9 | 0.3 | -0.3 | 5.4 | nt | nt
Fc1ccc(CN2CCN(C3CCCCC3)CC2)cc1 | 0.6 | 0.0 | 0.9 | 47.7 | nt | nt
OC(COCc1ccccc1)Cn1cnc2ccccc21 (configuration not stated) | -4.6 | 0.2 | 1.8 | 1.5 | nt | nt
COc1cc(OC)c(OC)cc1CN1CCN(Cc2ccccc2F)CC1 | -1.6 | -0.2 | 0.1 | 76.9* | 3.0 | 11.9
COc1cc(/C=C/C(=O)OCC(=O)Nc2ccc([N+](=O)[O-])cc2C#N)ccc1O | 9.8 | 0.6 | -0.8 | 71.8* | 1.5 | 5.2
C/C(=N\NC(=O)Cc1ccccc1)c1c(C)[nH]n(-c2ccccc2)c1=O | -26.4 | -0.1 | 0.0 | -4.0 | nt | nt
CC1CCC(N2CCN(Cc3ccc(Cl)cc3)CC2)CC1 (configuration not stated) | -9.8 | -0.3 | -1.1 | 69.0* | 10.8 | 17.4
O=C(Nc1ccccc1)N(O)CC(O)COc1ccccc1 (configuration not stated) | -8.1 | -0.1 | 0.4 | -3.5 | nt | nt
COCCNC(=O)C1CCN(Cc2cc(OC)ccc2OC)CC1 | 7.3 | 0.3 | -1.8 | 34.9 | nt | nt
COc1cccc(CN2CCN(Cc3cccc4ccccc34)CC2)c1 | 1.7 | 0.1 | 1.7 | 76.6* | -14.6 | 0.4
N#Cc1c(CCCNC(=O)c2ccccc2)nn(-c2ccccc2)c1N | -6.9 | -0.1 | -1.3 | -1.8 | nt | nt
Cc1c(CN2C(=O)c3cccc(N4CCN(C(=O)C(C)(C)C)CC4)c3C2=O)cnn1C | -16.3 | 1.0 | -0.4 | 23.8 | nt | nt
O=C(NCCNCc1cccs1)c1ccc(F)cc1 | 6.9 | 0.2 | -0.8 | 55.3* | -5.0 | 17.4
COc1ccc(CN(C)CCN(C)C)cc1C | 0.2 | 0.0 | -1.2 | 58.4* | 3.3 | 16.1
c1ccc(CNc2nc(Nc3ccc(-n4ccnc4)cc3)nc3c2ncn3-c2ccsc2)cc1 | 1.5 | -0.1 | 4.8 | 8.9 | nt | nt
CC1CCCC(N2CCN(Cc3cccc([N+](=O)[O-])c3)CC2)C1 (configuration not stated) | -1.1 | 0.0 | -1.0 | 75.0* | 5.6 | -3.5
O=c1c(Cl)c(Cl)cnn1-c1cccc(C(F)(F)F)c1 | 18.0 | 0.1 | -0.6 | 10.4 | nt | nt
O=C(Cn1ncc2c(=O)oc3ccccc3c21)NCCc1ccc(Cl)cc1 | 2.3 | 0.0 | 0.9 | -2.3 | nt | nt
O=C(Nc1cc(Oc2cccnc2)cc([N+](=O)[O-])c1)c1nn2c(C(F)(F)F)cc(-c3cccs3)nc2c1Cl | -0.2 | 0.1 | 0.7 | 3.0 | nt | nt
CCOC(=O)C1=CN(Cc2ccc(F)cc2)C=C(C(=O)OCC)C1c1cccc(F)c1 | 1.5 | 0.6 | -0.7 | -14.5 | nt | nt
SMILES | TEAD-YAP block | FBW7 activator | GPR151 ag | MITF primary | MITF confirm | AlphaScreen intf2 | others
Cc1cccc2nc(CN3CCN(c4ccc(F)cc4)CC3)cn12 | 0.8 | -0.2 | -1.2 | 72.3* | -14.1 | 1.7
CC1CCN(Cc2ccc(-c3nnn(CC(=O)Nc4ccc(F)cc4)n3)cc2)CC1 | -0.3 | 0.1 | -0.1 | 87.9* | 9.6 | 15.6
O=C(NC1CC1)C1CC=CCC1C(=O)OCC(F)(F)C(F)F (configuration not stated) | -6.2 | 0.2 | -0.5 | -3.5 | nt | nt
Cc1nn(-c2ccccc2Cl)c2c1C(=O)CC(C)(C)C2 | -5.1 | 0.1 | 0.9 | -6.1 | nt | nt
CCN1CCN(CC(=O)n2c(C)c(C)c3ccccc32)CC1 | -0.7 | -0.2 | -1.4 | 73.8* | -2.0 | -3.5
CCCCNC(=O)c1cc(-c2ccc(Br)cc2)on1 | -8.1 | 0.1 | -1.4 | 52.2* | 1.3 | 2.9
Cc1ccccc1-c1nnc(SCC(=O)N2CCOCC2)o1 | -53.2 | -0.1 | 0.0 | 13.0 | nt | nt
COc1cccc(C(=O)N2CCN(Cc3ccc(OC)c(Br)c3)CC2)c1 | -6.6 | -0.2 | -0.5 | 51.7* | 11.3 | 13.5
Oc1ccc(CN2CCN(c3ccc(F)cc3)CC2)c2cccnc12 | -8.6 | -0.6 | 4.6 | 37.7 | nt | nt
Nc1ncnc2c1ncn2[C@@H]1O[C@H](CO)[C@@H](O)[C@H]1O | -9.2 | -0.2 | 1.4 | -6.7 | nt | nt
COc1cc(CN2C(=O)C(=O)c3cccc(C)c32)ccc1OC(C)C | 4.5 | 0.0 | 0.0 | 15.3 | nt | nt
CCN(CC)c1ccc(NC(=O)CCC(=O)O)cc1 | 1.3 | 0.8 | -1.2 | 19.7 | nt | nt
C=CCn1c(CC)nc2c(cnn2-c2ccccc2)c1=O | -9.6 | 0.3 | 1.8 | 0.7 | nt | nt
CCOC(=O)c1sc2ncn(Cc3ccc(Cl)cc3)c(=O)c2c1C | 7.9 | -0.1 | 0.8 | 8.7 | nt | nt
CCc1ccc(CN2CCN(Cc3ccccc3[N+](=O)[O-])CC2)cc1 | 0.6 | -0.2 | 0.7 | 73.7* | 9.0 | -0.4
O=C(c1ccco1)N1CCN(Cc2cccnc2)CC1 | 6.6 | 0.0 | -0.6 | 66.3* | 2.7 | -0.7
O=C(C1CCCN(Cc2ccncc2)C1)N1CCCCC1 (configuration not stated) | -5.7 | -0.2 | -0.7 | 103.5* | -17.2 | -2.6
O=C(CSc1ccccc1)Nc1cc(Cl)ccc1O | 7.3 | -0.1 | -2.2 | -7.4 | nt | nt
O=[N+]([O-])c1ccccc1S(=O)(=O)N1CCN(Cc2ccccc2)CC1 | -11.1 | -0.2 | -1.0 | 1.1 | nt | nt
O=C(c1ccncc1)N1CCN(Cc2cccc(Cl)c2)CC1 | -0.8 | -0.2 | -0.7 | 73.5* | 9.0 | 16.6
Cc1nccn1CCOc1ccc(Cl)cc1 | -18.3 | 0.2 | -0.7 | 62.9* | 17.6 | -6.9
O=C(CNC(=O)OCc1ccccc1)NCc1ccccc1 | 13.3 | 0.5 | 0.9 | 0.1 | nt | nt
